Screens deposited in PubChem BioAssay by National Center for Advancing Translational Sciences (NCATS).
GLP1R cytotox = cytotoxicity in counter-screen for GLP-1R inverse agonists; HEK293 cAMP-luciferase reporter cells, luminescence, 24 h; Potency, µM (top dose mostly 38.3 µM), for the others: at the top dose activity change, negative = inhibition, usual class: inhibitors; 410,000 compounds, 0.13% hits; AID 624418;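 also: loss of luciferase light is scored as toxicity; potency is read from the fitted curve at half-maximal effect; % is scaled to controls: 0 for no effect and ±100 for the full control effect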
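Cells in DMEM/10% Nu serum/1% pen-strep, 1536-well format. Pre-incubated 12 h, dosed with 23 nL compound, incubated a further 24 h. Luciferase detection, 12 min at room temp, luminescence.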
IDH1 R132H inh = inhibitors of human mutant IDH1 R132H; O75874; IDH1-R132H enzyme, NADPH consumption, diaphorase/resazurin fluorescence; Potency, µM (doses to about 76.6 µM), without a hit: at the top dose activity change, negative = inhibition, most hits filed as inhibitors; 390,000 compounds, 0.093% hits; also: potency is read from the fitted curve at half-maximal effect; % is scaled to controls: 0 for no effect and ±100 for the full control effect; nearly all actives have a fitted effect of over 65% in size
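IDH1-R132H (0.5 ug/mL dispensed) in pH 7.5 Tris buffer was preincubated 30 min with compound, then given a substrate mix of 0.016 mM NADPH and 2 mM alpha-KG for 80 min at room temperature; remaining NADPH was read by diaphorase/resazurin fluorescence.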
GLP-1R inv ag = inverse agonists of human GLP-1 receptor | P43220 | HEK293 GLP-1R CRE-luciferase, luminescence, 24 h; GLP-1R form is constitutively active | Potency, µM (top dose mostly 38.3 µM), for the others: top-dose activity change, negative = inhibition, actives largely listed as inhibitors | 410,000 compounds, 1.6% hits | AID 624417; also: potency is read from the fitted curve at half-maximal effect; % is scaled to controls: 0 for no effect and ±100 for the full control effect; nearly all actives have a fitted effect of over 55% in size
Target sequence (P43220 whole entry, looked up): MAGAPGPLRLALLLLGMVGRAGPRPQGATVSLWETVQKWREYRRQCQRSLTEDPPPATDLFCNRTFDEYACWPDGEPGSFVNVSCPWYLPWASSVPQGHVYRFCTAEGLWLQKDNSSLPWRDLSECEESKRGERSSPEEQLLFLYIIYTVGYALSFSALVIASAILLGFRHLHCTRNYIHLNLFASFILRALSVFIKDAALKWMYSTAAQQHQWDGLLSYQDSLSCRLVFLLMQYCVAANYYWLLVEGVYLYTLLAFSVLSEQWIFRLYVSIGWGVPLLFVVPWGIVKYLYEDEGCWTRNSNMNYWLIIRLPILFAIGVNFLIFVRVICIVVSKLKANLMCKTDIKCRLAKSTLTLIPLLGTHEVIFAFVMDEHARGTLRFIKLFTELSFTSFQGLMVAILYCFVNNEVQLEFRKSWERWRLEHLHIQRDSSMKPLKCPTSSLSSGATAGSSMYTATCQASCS
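HEK293 cells stably co-expressing constitutively active GLP-1R and a cAMP-responsive luciferase reporter were seeded in DMEM with 10% Nu serum, given compounds after 12 h, and incubated 24 h at 37 deg C. Luminescence was then read.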
PTHR1 ag = PTHR1 (human) receptor agonism; HEK293 GP2 PTHR1 cells, GloSensor cAMP luminescence, 1 h; 410,000 compounds, 0.075% hits; Q03431; Potency, µM (top dose mostly 115 µM), for inactives: top-dose activation, most hits filed as activators; AID 743266; also: potency is read from the fitted curve at half-maximal effect; nearly all actives have a fitted effect of over 55% in size
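HEK-293-derived GP2 cells expressing PTHR1 and a GloSensor cAMP reporter, 3,000/well, plated overnight, given luciferin plus IBMX (each 0.5 mM as added) for 1 h at 37 °C, then compound for 1 h at 37 °C. Luminescence was read after 15 min at room temperature.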
GLP1R ag = activates the human GLP-1 receptor; P43220; HEK293 GLP-1R CRE-luciferase, luminescence, 4-6 h; cells express a hypersensitive GLP-1R form; Potency, µM (titrated, usually from 45.6 µM), without a hit: at the highest dose activation, hits mostly activators; 380,000 compounds, 0.007% hits; also: potency is read from the fitted curve at half-maximal effect; % of control where 0% means no effect
LDHA inh = inhibitors of human lactate dehydrogenase A; activity change, % (values are at about 110 or 230 µM); P00338; 480,000 compounds, 0.15% hits; purified LDHA, NADH/diaphorase-resazurin fluorescence; hits give low values; in the data active = activity change below about -30%; inconclusive = mostly about -25% to -30%;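 also: plate controls were DMSO wells for no effect and wells without enzyme for full effect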
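Human LDH5 (2 nM) was incubated with 0.06 mM NADH and 0.2 mM pyruvate for 5 min at room temperature in Tris pH 7.4. Remaining NADH was coupled through diaphorase/resazurin, and resorufin fluorescence was read at 0 and 20 min.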
Active calls of the source: *; i = inactive; ? = inconclusive; / = no result given; [ ] = dose if it differs, or a comment. Only some compounds are listed: those with a hit (about 1.7% of all), similar ones and a draw of the others. Unless noted, calls follow the shape of the dose curve; as a rule, active = well fitted curve in the direction sought with a large enough effect; inconclusive = small, poorly fitted or top-dose-only effect, or another doubt; inactive = no such curve, though single readings can be large; an effect the other way counts as inactive or inconclusive.

SMILES	GLP1R cytotox	IDH1 R132H inh	GLP-1R inv ag	PTHR1 ag	GLP1R ag	LDHA inh
NCc1ccc(CS(N)(=O)=O)cc1	/	/	/	/	/	7
COc1cc(C(=O)N2CCC(CC(=O)NCCN(C)C)CC2)cc(OC)c1OC	/	/	/	/	/	-9
Cc1cc(N2CCOCC2)nc2ccc(NC(=O)CCC(=O)N3CCN(c4cccc(C(F)(F)F)c4)CC3)cc12	-18%	0%	10µM*	-31%	-2%	4
O=C1CSc2ccccc2N1Cc1ccccc1F	-2%	9%	-19%	i	5%	1
Cc1ccc(C)c(OCc2cc(C(=O)N3CCN(C4CCCCC4)CC3)no2)c1	3%	3%	?	-16%	9%	-1
O=C(CC(c1ccccc1)c1ccccc1)Nc1ccc(Cl)cn1	?	-1%	5µM*	-7%[57.5 µM]	-7%	-4
CC1(Cc2cc(Cl)ccc2C(F)(F)F)C(=O)Nc2ccc(-c3ccc(F)c(Cl)c3)cc21 (stereo unspecified)	11µM*	/	?	i	-26%	-3
COc1ccc(-c2[nH]c(-c3ccc(C)cc3)nc2SCC(=O)NC2CCCC2)cc1	?	0%	10µM*	-15%	-3%	-5
COC(=O)c1[nH]c2cc(C)ccc2c1NC(=O)CN1CCOCC1	6%	-4%	26%	i	11%	-2
O=C(ONC1=NCCCCC1)c1cccc([N+](=O)[O-])c1	11µM*	17%	?	-40%	14%	-8
CC1=C(C(=O)N(C(C)C)C(C)C)CC(CC(=O)NC2CCCCC2)C(=O)N1Cc1ccccc1 (stereo unspecified)	-15%	1%	?	-17%	13%	-34*
COc1ccc2ccccc2c1/C=C(/C#N)c1nc2ccccc2[nH]1	/	/	/	/	/	4
Clc1ccc2[nH]c3c(c2c1)CNCC3	-2%	-4%	10µM*	i	-1%	-10
O=C1CCCCC1C(O)(C(=O)c1ccccc1)c1ccccc1 (stereo unspecified)	1%	-9%	10µM*	-29%	1%	-5
CC(C)(C)c1ccc(C(=O)NCCc2ccccn2)cc1	/	/	/	/	/	-3
Cc1ccc(CSc2nc3ccccc3c(=O)n2Cc2ccco2)cc1	17%	2%	?	i	1%	-2
COc1ccc(CC(=O)Nc2oc(-c3ccccc3)c(-c3ccccc3)c2C#N)cc1OC	-13%	7%	2.2µM*	-15%[57.5 µM]	-1%	-7
CC(C)c1ccc(NC(=O)CN(c2cc(C(F)(F)F)ccc2Cl)S(C)(=O)=O)cc1	/	/	/	/	/	1
CCc1ccc2oc(C(=O)N(Cc3ccc(C)cc3)C3CCS(=O)(=O)C3)cc(=O)c2c1 (stereo unspecified)	/	/	/	/	/	1
CCSc1nc(C)cc(C)c1S(=O)(=O)c1ccccc1C	-3%	8%	8.9µM*	-30%[57.5 µM]	-27%	2
COC(=O)c1c(C)[nH]c(/C=N/Nc2ccccc2)c1C	0%	-1%	10µM*	18%	25%	6
O=C(NCc1ccncc1)C1CCC1	/	/	/	/	/	2
CCCNc1nc(Nc2ccc(C)c(Cl)c2)c2cnn(C)c2n1	-10%	-15%	?	4%	21%	-1
CC(C)c1c(C(=O)N/N=C/c2cccc3ccccc23)nnn1-c1nonc1N	-20%	-2%	6.3µM*	-39%	-2%	-4
Cc1ccc(N/N=C(\C#N)C(N)=S)cc1C	?	2%	0.28µM*	-34%	7%	-11
SMILES	GLP1R cytotox	IDH1 R132H inh	GLP-1R inv ag	PTHR1 ag	GLP1R ag	LDHA inh
CCCN(CCC)c1nc(N)nc(-c2cc(Cl)ccc2OC)n1	-18%	1%	8.9µM*	i	22%	-3
COC(=O)c1c(C)c2c(C)cc3ccccn3c-2c1C(=O)OC	2%	4%	-19%	-10%[57.5 µM]	30%	-3
O=C(Nc1ccccc1)Nc1cccc2cccnc12	-13%	9%	10µM*	-24%	1%	-12
COc1ccccc1CN(Cc1nc2ccccc2c(=O)[nH]1)C(=O)Nc1ccccc1C	?	7%	0%	i	3%	-8
C/C(=N\NC(=O)COc1cccc(C)c1)c1ccc2ccccc2c1O	1%	0%	1.1µM*	-27%	0%	4
Cn1c(=O)[nH]c(=O)c2c1nc(N1CCN(CC(N)=O)CC1)n2Cc1ccc(Cl)c(Cl)c1	/	/	/	/	/	-1
Cc1nn(Cc2ccc(Cl)cc2Cl)c(C)c1NC(=O)NC12CC3CC(CC(C3)C1)C2	-25%	1%	5µM*	-14%[57.5 µM]	-11%	-6
CSc1ccc(C=Nc2cccc(Cl)c2C)cc1	/	/	/	/	/	10
O=C(NC1CCCC1)C(c1ccccc1)N(C(=O)c1ccco1)C1CCCC1 (stereo unspecified)	?	1%	13µM*	-1%	5%	-8
O=C(c1ccc(CS(=O)c2ccccc2Cl)o1)N1CCN(c2cccc(Cl)c2)CC1 (stereo unspecified)	?	-13%	0.89µM*	-13%	/	-7
COc1ccc(NC(=S)NC(=O)C2CCCCC2)cc1	-16%	0%	18%	i	4%	0
O=C(CCl)N=c1sccn1Cc1ccccc1Cl	?	8%	?	-11%	15%	-3
O=C(c1ccc(Cl)c(Cl)c1)N1CCC(=O)N(C(COCc2ccc(Cl)cc2)Cc2ccccc2)CC1 (stereo unspecified)	16%	-6%	10µM*	-4%	0%	2
COc1ccc(C(CNC(=O)c2cccc(S(=O)(=O)Nc3ccc(F)cc3)c2)N2CCCC2)cc1 (stereo unspecified)	-12%	2%	10µM*	i	-11%	-10
CC1CCc2c(C(=O)OCC(=O)Nc3cccc(S(=O)(=O)N4CCCCCC4)c3)csc2C1 (stereo unspecified)	-2%	5%	2.5µM*	-21%	-3%	-10
Cn1nc(C(=O)NCC2CCC2)c2ccccc2c1=O	/	/	/	/	/	-2
COc1cccc(NC(=O)C(NCCC(C)C)c2ccccc2)c1 (stereo unspecified)	-1%	5%	?	-26%	6%	3
CCCCCC(=O)NC(Nc1ccc(S(N)(=O)=O)cc1)C(Cl)(Cl)Cl (stereo unspecified)	8%	0%	-23%	i	-9%	-4
N#CCCNC(=O)COC(=O)/C=C/c1cccc2cccnc12	/	/	/	/	/	0
CCc1ccc(OCc2ccc(C(=O)O)o2)cc1	17%	-2%	4µM*	-92%	-6%	0
